TbPYK inhibitor = inhibitors of Trypanosoma brucei pyruvate kinase; Potency, µM (titrated, usually from 76.8 µM), for the others: at the top dose activity, negative = inhibition, usual class: inhibitors; TbPYK enzyme, Kinase-Glo Plus ATP luminescence, 45 min; 410,000 compounds, 0.12% hits; AID 624173; Q57TT1; also: potency is read from the fitted curve at half-maximal effect; nearly all actives have a fitted effect of over 50% in size
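Luminescence from Kinase-Glo Plus, added after a 45-minute room-temperature reaction, served as the end-point read-out. The enzyme and substrate were preincubated with compound before ADP (130 uM final) initiated turnover. Concentration-effect curves came from normalized qHTS data.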
VACV Venus inh = vaccinia inhibition (Venus reporter) | Potency, µM (titrated, usually from 36.5 µM), for the others: at the highest dose activity change, negative = inhibition, actives largely listed as inhibitors | AID 720580 | 330,000 compounds, 0.46% hits | Vaccinia virus Venus reporter expression, fluorescence; calls by dose curve; tested in A549 cells; also: potency is read from the fitted curve at half-maximal effect; nearly all actives have a fitted effect of over 30% in size
Vaccinia mCherry = vaccinia inhibition (mCherry reporter); Vaccinia virus mCherry reporter infection, fluorescence; Potency, µM (highest dose often 36.5 µM), without a hit: at the highest dose activity change, negative = inhibition, actives largely listed as inhibitors; AID 720579; 310,000 compounds, 0.63% hits; calls by dose curve; tested in A549 cells; also: potency is read from the fitted curve at half-maximal effect; nearly all actives have a fitted effect of over 35% in size
HCMV inh = blocks human cytomegalovirus replication; HFF cells, HCMV-luciferase reporter, 72 h; hits give low values; 410,000 compounds, 4.5% hits; activity change, negative = inhibition, % at 57.5 µM; in the data active = activity change below about -60%; inconclusive = no clear call, values can overlap the other calls; inactive = above about -39%
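HFF cells seeded 16 h at 37C, treated with compounds, infected with luciferase-reporter HCMV at MOI 1 PFU/cell; luciferase read at 72 h post infection, normalized to buffer-only and Salinomycin controls.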
LmPK inhibitor = LmPK (Leishmania mexicana) enzyme inhibition; Q27686; purified LmPK, Kinase-Glo ATP luminescence, 1 h; Potency, µM (top dose mostly 57.5 µM), for inactives: at the top dose activity change, negative = inhibition, hits mostly inhibitors; 290,000 compounds, 0.37% hits; also: potency is read from the fitted curve at half-maximal effect
Target sequence (Q27686 whole entry, looked up): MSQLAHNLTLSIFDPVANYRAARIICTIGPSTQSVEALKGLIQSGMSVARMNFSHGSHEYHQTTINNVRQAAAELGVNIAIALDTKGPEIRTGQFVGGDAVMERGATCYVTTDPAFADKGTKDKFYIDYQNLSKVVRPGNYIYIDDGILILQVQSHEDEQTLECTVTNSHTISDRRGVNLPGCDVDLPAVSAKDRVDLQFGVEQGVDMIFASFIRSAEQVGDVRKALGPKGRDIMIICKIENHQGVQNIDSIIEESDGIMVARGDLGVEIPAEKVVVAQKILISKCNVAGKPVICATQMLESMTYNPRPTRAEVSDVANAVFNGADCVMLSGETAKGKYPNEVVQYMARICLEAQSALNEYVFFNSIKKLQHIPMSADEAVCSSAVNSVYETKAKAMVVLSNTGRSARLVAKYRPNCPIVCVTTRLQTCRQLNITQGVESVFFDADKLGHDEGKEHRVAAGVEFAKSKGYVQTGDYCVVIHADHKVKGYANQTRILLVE
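Kinase-Glo luminescence read after 1 h RT reaction of 0.1 nM LmPK with 0.5 mM PEP and 0.1 mM ADP. Activity scaled between uninhibited and enzyme-free controls.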
* hit, by the source's call. Shown are actives, neighbours in structure and some others; about 5% of the full set was active somewhere. Unless noted, calls follow the shape of the dose curve; as a rule, active = well fitted curve in the direction sought with a large enough effect; inconclusive = small, poorly fitted or top-dose-only effect, or another doubt; inactive = no such curve, though single readings can be large; an effect the other way counts as inactive or inconclusive. % is scaled to controls: 0 for no effect and ±100 for the full control effect.

Results for CN1CCN(c2ccc([N+](=O)[O-])cc2C(=O)c2ccccc2)CC1 ?
TbPYK inhibitor: 5%; VACV Venus inh: inconclusive; Vaccinia mCherry: -21%; HCMV inh: -7; LmPK inhibitor: -3%

How did NC(=O)C1CCN(C(=O)CCn2c(=O)oc3ccccc32)CC1 do in these assays?
TbPYK inhibitor: 4%; HCMV inh: 50

How did O=C(c1ccccc1Nc1ccc(SC(F)F)cc1)N1CCCCCC1 do in these assays?
TbPYK inhibitor: -2%; HCMV inh: -101*; LmPK inhibitor: 0%

What do the screens show for `CC(=O)c1cccc(NC(=O)C2Cc3c(-c4ccccc4Oc4ccccc4)ccnc3O2)c1` (stereo unspecified)?
TbPYK inhibitor: -3%; VACV Venus inh: -27%; Vaccinia mCherry: -16%; HCMV inh: -66*

What do the screens show for `CCN(CC)C(=O)CSc1nc2c(sc(=S)n2-c2ccccc2)c(=O)n1Cc1ccco1`?
TbPYK inhibitor: inconclusive; HCMV inh: -67*; LmPK inhibitor: 11%

Results for C=CCOc1ccc(Br)cc1/C=C1/SC(=Nc2ccc(C(=O)O)cc2)NC1=O ?
TbPYK inhibitor: -1%; HCMV inh: -15; LmPK inhibitor: -9%

Results for CCCn1cc(CN2CCC(n3nccc3NC(=O)C(OC)c3ccccc3)CC2)c(C)n1 (stereo unspecified) ?
TbPYK inhibitor: 3%; HCMV inh: 2; LmPK inhibitor: -1%

How did Cc1cc(O)c(C(C)C)cc1NC1=NS(=O)(=O)c2ccccc21 do in these assays?
TbPYK inhibitor: 1%; HCMV inh: -72*; LmPK inhibitor: 2%

What do the screens show for `C(CCN1CCOCC1)CN1CCOCC1`?
TbPYK inhibitor: -1%; VACV Venus inh: -2%; Vaccinia mCherry: 43%; HCMV inh: 62

What do the screens show for `CN1/C(=C\C(=O)C[n+]2cccc(Br)c2)C(C)(C)c2ccccc21`?
TbPYK inhibitor: -1%; VACV Venus inh: -10%; Vaccinia mCherry: inconclusive; HCMV inh: -83*; LmPK inhibitor: 0%

What do the screens show for `N#C/C(=C\C=C\c1ccccc1[N+](=O)[O-])C(=O)NCc1ccccc1`?
TbPYK inhibitor: 1%; VACV Venus inh: -17%; Vaccinia mCherry: -30%; HCMV inh: -98*; LmPK inhibitor: -2%

What do the screens show for `COc1ccc(N2C(=O)CC(Sc3ncn[nH]3)C2=O)c(OC)c1` (stereo unspecified)?
TbPYK inhibitor: inconclusive; VACV Venus inh: -12%; Vaccinia mCherry: -15%; HCMV inh: -98*; LmPK inhibitor: -22%

What do the screens show for `COc1ccc(CC(=O)O/N=C(\N)c2ccncc2)cc1OC`?
TbPYK inhibitor: 1%; VACV Venus inh: -16%; Vaccinia mCherry: -1%; HCMV inh: -23

Results for CC(=O)c1cccc(NC(=O)c2cc(S(=O)(=O)N3CCOCC3)cs2)c1 ?
TbPYK inhibitor: 2%; VACV Venus inh: -13%; Vaccinia mCherry: -4%; HCMV inh: 83; LmPK inhibitor: -5%

How did Cc1ccc(S(=O)(=O)c2ncccc2[N+](=O)[O-])cc1 do in these assays?
TbPYK inhibitor: 4%; VACV Venus inh: -30%; Vaccinia mCherry: -20%; HCMV inh: -101*; LmPK inhibitor: -2%

What do the screens show for `Cc1nn(-c2nc(-c3ccc(F)cc3)cc(C(F)(F)F)n2)c(C)c1Cl`?
TbPYK inhibitor: 0%; VACV Venus inh: -12%; Vaccinia mCherry: -12%; HCMV inh: -8

How did O=[N+]([O-])c1cc(-c2nc(-c3ccccc3)no2)ccc1N1CCCCC1 do in these assays?
TbPYK inhibitor: 1%; VACV Venus inh: -5%; Vaccinia mCherry: -5%; HCMV inh: -88*

Results for COc1ccc(N(CC(=O)Nc2ccc(OC)c(OC)c2)S(=O)(=O)c2ccccc2)cc1Cl ?
TbPYK inhibitor: 3%; HCMV inh: 59; LmPK inhibitor: 2%

How did Cc1cc(Br)c(OCc2ccc(C(=O)N/N=C/c3ccc[nH]3)cc2)c(Br)c1 do in these assays?
TbPYK inhibitor: 6%; HCMV inh: active

Bioassay records (PubChem)
